The campaign covered roughly 2,300 compounds. About 1,200 (52%) were called active. About 34% were inconclusive and are not listed. The call rests on the fitted dose curve; in most records, active means well fitted inhibition curve with a large enough effect; inconclusive means small, poorly fitted or top-dose-only effect, or effect the other way; inactive means no such curve, though single readings can be large or run the other way. The set was probably picked from earlier hits. This is one part of the list.
assay: Confirmation screen for delayed death inhibitors of the malarial parasite plastid, 48 hour incubation; further: nearly all actives have a fitted effect of over 65% in size; conditions: P. falciparum-infected erythrocytes, luciferase growth; series mostly up to 28.7 µM
Summary of the method: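 Single-generation (48 h, 37 C) exposure of integrated firefly luciferase-reporter P. falciparum in red cells, 0.1% parasitemia at 2% hematocrit, Albumax-supplemented RPMI. Falling luciferase signal marks parasite growth inhibition.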
Potency means the concentration at half of the fitted maximal effect.

| SMILES | Potency |
| --- | --- |
| CCOc1ccc(N(C(=O)c2snc(C(N)=O)c2N)C(C(=O)NCC2CCCO2)c2c[nH]c3ccccc23)cc1 (configuration not stated) | 3.55 µM (active) |
| O=C(Nc1ccccc1O)c1ccc([N+](=O)[O-])cc1 | 15.8 µM (active) |
| COc1ccc(C(=O)N2CCN(S(=O)(=O)c3ccc(C)cc3C)CC2)cc1OC | 12.6 µM (active) |
| CC1CCN(c2ccc3nnc(CCC(=O)N4CCN(c5ccccc5F)CC4)n3n2)CC1 | 10 µM (active) |
| CCN(CC)CCC[C@H](C)Nc1ccnc2cc(Cl)ccc12 | 0.501 µM (active) |
| Cc1oc(-c2ccccc2Cl)nc1Cn1cccc1C1=NC(c2ccccc2)CO1 (configuration not stated) | 12.6 µM (active) |
| N#C/C(=C\c1ccc(-c2ccc(C(=O)O)cc2)o1)C(=O)Nc1ccc(F)cc1 | 14.1 µM (active) |
| Cc1onc(-c2c(Cl)cccc2Cl)c1C(=O)N=C(N)N1CC(C)OC(C)C1 (configuration not stated) | 11.2 µM (active) |
| Cc1nnsc1C(=O)Nc1ccccc1 | inactive |
| CC(=O)N1c2ccc(S(=O)(=O)NCCC(=O)NC3CCCC(C)C3C)cc2CC1C (configuration not stated) | 15.8 µM (active) |
| COc1cccc(NC(=O)c2oc3ccccc3c2NC(=O)C2CC2)c1 | 15.8 µM (active) |
| CC(NC(=O)CCl)c1ccccc1Br (configuration not stated) | 2.24 µM (active) |
| Cc1cc(Br)ccc1NC(=O)CNC(=O)Cn1ncc(Cl)c(Cl)c1=O | 12.6 µM (active) |
| COCCNC(=O)/C(C#N)=C/C=C/c1ccccc1[N+](=O)[O-] | 11.2 µM (active) |
| Oc1ccc(Cl)cc1CNc1cnc2ccccc2c1 | 12.6 µM (active) |
| Cc1[nH]c2ccccc2c1/C=N/NC(=O)CNC(=O)Cc1ccccc1 | inactive |
| O[C@@H]1[C@@H](O)C=C2CCN3Cc4cc5c(cc4[C@H]1C23)OCO5 (some centres not stated) | 1.58 µM (active) |
| CCOC(=O)c1cnc2c(C)c(Cl)ccc2c1NCCCN1CCOCC1 | 14.1 µM (active) |
| C[C@@H](CN1C2=NC[C@H](Cc3ccc(O)cc3)N2C[C@H]1Cc1ccc(O)cc1)NC(=O)CCC1CCCCC1 | 8.91 µM (active) |
| COc1ccc(NC(=O)c2ccc(CN3CCN(c4ccccc4)CC3)cc2)cc1OC | 10 µM (active) |
| CN(C)c1ccc(S(=O)(=O)N2CCCCC2)cc1NC(=O)C1=NN(c2ccccc2)C(=O)CC1 | 8.91 µM (active) |
| O=C(NCc1ccc2c(c1)OCO2)c1nc(S(=O)(=O)Cc2ccccc2)ncc1Cl | inactive |
| Cc1[nH]c(=O)c(C(=O)/C=C/c2ccccc2)c2c1CCCC2 | 6.31 µM (active) |

| SMILES | Potency |
| --- | --- |
| CC(C)CC1NC(=S)N(Cc2ccccc2)C1=O (configuration not stated) | 5.01 µM (active) |
| CO[C@H]1OC2O[C@@]3(C)CC[C@H]4[C@H](C)CC[C@@H]([C@H]1C)[C@@]24OO3 (some centres not stated) | 0.0708 µM (active) |
| CN1CCN(C(=O)CCN2C(=O)/C(=C/c3cccc(Br)c3)SC2=S)CC1 | 11.2 µM (active) |
| CCC1OC(=O)C[C@@H](O)[C@H](C)[C@@H](OC2OC(C)CC(N(C)C)C2O)[C@@H](CC=O)C[C@@H](C)C(=O)/C=C/[C@]2(C)OC2C1C (some centres not stated) | 11.2 µM (active) |
| CC1CCN(C(=O)Cn2cc(C(=O)c3ccco3)c3ccccc32)CC1 | 14.1 µM (active) |
| Cc1cc(=O)oc2c1ccc1oc(/C(=N/O)c3ccccc3)c(C)c12 | 7.94 µM (active) |
| CCOC(=O)C1CCCN(C(=O)c2cc3cc4ccc(OC)cc4nc3o2)C1 (configuration not stated) | 11.2 µM (active) |
| CCCc1nnc(NC(=O)c2nc(S(=O)(=O)Cc3cccc(C)c3)ncc2Cl)s1 | inactive |
| NCCCNc1nc(N)c([N+](=O)[O-])c(NC2CCCCC2)n1 | 3.98 µM (active) |
| COc1ccc2c(c1)c(C(=O)N/N=C/c1ccc(OC)c(OC)c1)c(C)n2C | 10 µM (active) |
| O=C(/C=C/c1ccncc1)c1ccc2c(c1)OCCO2 | 12.6 µM (active) |
| O=S(=O)(c1cnc[nH]1)N1CCN(C(c2ccc(F)cc2)c2ccc(F)cc2)CC1 | 11.2 µM (active) |
| CCOC(=O)C1(CCc2ccccc2)CCN(Cc2ccccn2)CC1 | 4.47 µM (active) |
| ClC(/C=N/n1cnnc1)=C/c1ccccc1 | 14.1 µM (active) |
| COc1ccc(NC(=S)N(CCCN2CCCCCC2)Cc2cccs2)cc1 | 11.2 µM (active) |
| N#CC(C#N)=C1C=CC=CN1/C(=C\c1ccco1)C(=O)c1ccc(Br)cc1 | 15.8 µM (active) |
| CN1CCN(c2ccccc2NC(=O)c2cccc(OCc3ccccc3)c2)CC1 | 7.94 µM (active) |
| CCOc1ccccc1CN1C(=O)NC(C)(c2ccccc2)C1=O (configuration not stated) | inactive |
| N#Cc1cc(C(=O)c2cc(Cl)ccc2O)cn(-c2ccccc2)c1=O | 14.1 µM (active) |
| C[C@@H]1c2cccc(O)c2C(O)=C2C(=O)[C@@]3(O)C(O)=C(C(N)=O)C(=O)[C@@H](N(C)C)[C@@H]3[C@@H](O)[C@@H]21 | 4.47 µM (active) |
| COc1ccccc1N1CCN(C(=O)c2ccc3[nH]c4c(c3c2)CCCC4)CC1 | 12.6 µM (active) |
| Cc1c(NC(=O)CSc2nnc3c4ccccc4n(CCc4ccccc4)c3n2)c(=O)n(-c2ccccc2)n1C | 11.2 µM (active) |
| Cc1cc[n+]2cc(-c3cccc([N+](=O)[O-])c3)c(-c3cccc([N+](=O)[O-])c3)cc2c1 | 0.631 µM (active) |

| SMILES | Potency |
| --- | --- |
| O=C(CCCN1C(=O)/C(=C/c2cccs2)SC1=S)Nc1ccc(O)cc1 | 11.2 µM (active) |
| Cc1cc(C)n2nc(SCC(=O)N3CCN(c4ccc(F)cc4)CC3)nc2n1 | 12.6 µM (active) |
| Cc1ccc(C(=O)NNc2c3ccccc3nc3ccccc23)cc1 | 15.8 µM (active) |
| C#CCn1c(S(=O)(=O)Cc2ccc(F)cc2)nc(-c2ccccc2)c1-c1ccccc1 | 14.1 µM (active) |
| COc1ccc(-c2cc(C(=O)Nc3cc(C)n(Cc4ccc(Cl)cc4)n3)no2)cc1OC | 0.355 µM (active) |
| COc1cc2c(cc1OC)CN(CC(=O)Nc1ccc(S(=O)(=O)N3CCCC3)cc1)CC2 | 15.8 µM (active) |
| Cc1ccc(-c2csc3ncn(CC#N)c(=O)c23)cc1C | inactive |
| COc1ccc(CC(=O)NNC(=O)CN(C)S(=O)(=O)c2ccc(Cl)cc2)cc1OC | inactive |
| CCc1nn2c(=O)cc(COc3ccc(NC(=O)c4ccco4)cc3)nc2s1 | inactive |
| O=C(NCc1ccc2c(c1)OCO2)c1nc(S(=O)(=O)Cc2ccccc2F)ncc1Cl | inactive |
| C=C1C(=O)O[C@@H]2[C@H]1CC[C@H](C)[C@]1(O)CCC(=O)[C@@]21C | 12.6 µM (active) |
| COc1ccc([N+](=O)[O-])c(S(=O)(=O)c2ccc(Cl)cc2)n1 | inactive |
| CC1CCN(C(=O)Cn2c(=O)oc3cc(S(=O)(=O)N4CCCCC4)ccc32)CC1 | 15.8 µM (active) |
| COc1ccc(CCN2CCCn3c2nc2c3c(=O)n(Cc3ccccc3F)c(=O)n2C)cc1OC | 5.01 µM (active) |
| O=C(Cc1cccc2ccccc12)Nc1ccccc1C(=O)O | inactive |
| Cc1ccc(-c2csc3nc[nH]c(=O)c23)cc1 | inactive |
| O=C(COc1ccccc1)NNc1c2ccccc2nc2ccccc12 | 11.2 µM (active) |
| CC(C)C[C@H](NC(=O)c1[nH]cnc1C(=O)N[C@@H](Cc1ccccc1)C(=O)OC(C)(C)C)C(=O)OC(C)(C)C | 6.31 µM (active) |
| Cc1ccc(Nc2nc(=O)c3cccnc3s2)c(Br)c1 | inactive |
| Cc1ccc(-c2nnc(N3CCOCC3)c3ccccc23)cc1S(=O)(=O)NCC1CCCO1 (configuration not stated) | 7.08 µM (active) |
| Cc1c(CN2CCC(CO)(CCOc3ccccc3)CC2)[nH]c2ccc(Cl)cc12 | 7.08 µM (active) |
| O=C(Nc1ccc2c(c1)CCCN2C(=O)c1ccco1)c1cc([N+](=O)[O-])ccc1Cl | 12.6 µM (active) |
| COC(=O)c1ccc(C2N=C(c3cccs3)CC(c3ccccc3O)N2)cc1 (configuration not stated) | 8.91 µM (active) |

| SMILES | Potency |
| --- | --- |
| CCOC(=O)N1C/C(=C\c2ccccc2)C(=O)/C(=C/c2ccccc2)C1 | 6.31 µM (active) |
| O=C(CSc1nnc(-c2ccco2)o1)N1c2ccccc2CCc2ccccc21 | 10 µM (active) |
| Cc1ccccc1NC1=NCC(c2ccc([N+](=O)[O-])cc2)S1 (configuration not stated) | 11.2 µM (active) |
| Cn1c(Cc2cccc3ccccc23)nnc1SCc1ccc([N+](=O)[O-])cc1 | 14.1 µM (active) |
| C/C=C(\C)CN1CCc2cc(OC)c(OC)cc2C1 | inactive |
| Cc1cccc(N2CCN(S(=O)(=O)c3ccc4c(c3)NC(=O)CO4)CC2)c1C | 15.8 µM (active) |
| COc1ccccc1-c1coc2cc(OC(=O)N3CCOCC3)ccc2c1=O | inactive |
| CCOc1c(Cl)cc(C(=O)Nc2ccccc2C(=O)O)cc1Cl | inactive |
| CSc1c[n+]2c(n1C)CCC2 | inactive |
| COc1ccc(Nc2cc(Cl)ccc2C(=O)O)cn1 | inactive |
| Cc1ccc(Cl)cc1N1CCN(Cc2nc3c(c(=O)[nH]c(=O)n3C)n2CCc2ccccc2)CC1 | 7.08 µM (active) |
| CSc1nnc(C)c(=O)[nH]1 | inactive |
| O=C(NC1CCCC1)c1ccc([N+](=O)[O-])s1 | 14.1 µM (active) |
| O=C(O)c1nn(CCOc2ccc(Cl)cc2Cl)c(=O)c2ccccc12 | inactive |
| COc1ccc(C(C)=O)cc1CSc1nc2ccccc2c(=O)n1-c1ccccc1C | 7.08 µM (active) |
| OCC1(CCOc2ccccc2)CCN(Cc2nc3ccc(F)cc3[nH]2)CC1 | 12.6 µM (active) |
| CN(Cc1c(C(=O)N/N=C/c2cccc(O)c2)nnn1-c1nonc1N)c1ccccc1 | inactive |
| O=C(N1CCOCC1)N1c2ccccc2Sc2ccccc21 | inactive |
| COc1ccc(C(=O)NCCc2c[nH]c3ccccc23)cc1[N+](=O)[O-] | inactive |
| O=C(C=C=Nc1ccccc1)C(=O)N=C=Cc1ccccc1 | 14.1 µM (active) |
| CCCC1O[C@@H]2CC3C4CCC5=CC(=O)C=C[C@]5(C)C4C(OC(C)=O)C[C@]3(C)[C@]2(C(=O)COC(C)=O)O1 (some centres not stated) | 7.08 µM (active) |
| COC(=O)c1c(-c2ccccc2)csc1NC(=O)c1c(-c2ccccc2)noc1C | 14.1 µM (active) |
| COc1ccccc1N(Cc1ccccc1)S(=O)(=O)c1cccc(C(=O)Nc2cc(C)ccn2)c1 | 11.2 µM (active) |
